Laboratory results published in PubChem BioAssay AID2099 (Broad Institute, 2009).
The whole screen tested about 330,000 compounds, of which about 230 (0.07%) were called active.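 The calls were made as follows: active = more than half of a compound's replicate wells show inhibition beyond 50%, single wells judged on their own value; inconclusive = some, but no more than half, of replicates pass 50% inhibition; inactive = no replicate passes 50% inhibition.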 The list comes from a sample in which actives are over-represented; it also holds similar structures and randomly drawn compounds.

Target: Lysine-specific demethylase 4C (Homo sapiens) (UniProt Q9H3R0)
Experiment: JMJD2C H3K9me3 demethylation blockers – biochemical, fluorescence, DELFIA europium, primary screen (AID 2099);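 also: signal counts dimethyl H3K9 product captured on neutravidin plate; 0% = median of DMSO wells and 100% = 0.3 times that DMSO median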
Settings: GST-JMJD2C(1-420) H3K9me3 demethylation, at 2.35 µM, hits give high values

Lysine-specific demethylase 4C (Homo sapiens), sequence (Q9H3R0 1-420 limits assumed): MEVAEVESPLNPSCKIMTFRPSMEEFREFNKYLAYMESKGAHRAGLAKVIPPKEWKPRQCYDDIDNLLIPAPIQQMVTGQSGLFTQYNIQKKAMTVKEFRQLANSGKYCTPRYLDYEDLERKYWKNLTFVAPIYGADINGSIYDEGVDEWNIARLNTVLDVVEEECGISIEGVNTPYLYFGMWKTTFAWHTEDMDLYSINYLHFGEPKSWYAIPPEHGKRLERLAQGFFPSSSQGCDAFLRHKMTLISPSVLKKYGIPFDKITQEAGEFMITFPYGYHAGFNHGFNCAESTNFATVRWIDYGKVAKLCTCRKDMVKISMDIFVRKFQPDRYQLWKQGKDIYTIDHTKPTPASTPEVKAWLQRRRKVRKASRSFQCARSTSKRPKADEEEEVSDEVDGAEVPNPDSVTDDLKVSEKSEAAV

SMILES | inhibition
COc1cc(NC(=O)c2ccccc2)c(OC)cc1NC(=O)Cc1ccccc1 | 0.759% (inactive)
CCOc1ncccc1C(=O)OCC(=O)Nc1cccc(S(=O)(=O)N2CCCCCC2)c1 | 3.84% (inactive)
Cc1ccc(C(=O)CN2C(=O)NC3(CCOc4ccccc43)C2=O)s1 (centres undefined) | 0.803% (inactive)
N#CCc1c(C#N)c(N)nc(N2CCCC2)c1C#N | 1.17% (inactive)
CC1CN(C(=O)CCC(=O)NCCCN2CCC(Cc3ccccc3)CC2)c2cc(Cl)ccc2O1 (centres undefined) | 2.61% (inactive)
O=C(CSCc1c(Cl)cccc1Cl)NN1C(=O)c2ccccc2C1=O | -14.7% (inactive)
CCc1cc2c(=O)n(-c3ccccc3)c(SCC(=O)O)nc2s1 | -0.0126% (inactive)
COc1ccc(NS(=O)(=O)c2ccc(N3CCN(CCO)CC3)c([N+](=O)[O-])c2)cc1 | 1.9% (inactive)
CC(C)CCN1CCN(Cc2cn[nH]c2C2CCCCC2)CC1CCO (centres undefined) | -11.2% (inactive)
O=C(Nc1ccc(S(=O)(=O)Nc2ccccn2)cc1)c1ccccc1 | -2.52% (inactive)
Cc1ccc(S(=O)(=O)N2CCC(C(=O)OCC(=O)N(C)c3ccccc3)CC2)cc1C | 10.2% (inactive)
CCN1CCC2(CC1)N=C(c1ccc(F)cc1)C(=S)N2C(=O)c1ccc(C)cc1 | -5.72% (inactive)
COC(=O)c1c(NC(=O)CN(c2ccc(C)c(C)c2)S(C)(=O)=O)sc2c1CCCC2 | 5.54% (inactive)
COc1ccccc1OCC(=O)Nc1c2c(nn1-c1ccc(F)cc1)CS(=O)(=O)C2 | -10.7% (inactive)
COc1ccc(C2(CNC(=O)Cc3ccc(OC)c(OC)c3)CCCC2)cc1 | -23.7% (inactive)
O=C(CC(NS(=O)(=O)c1ccc(Cl)cc1)c1ccco1)NC1CCCC1 (centres undefined) | -10.3% (inactive)
CCCCCOC(=O)C1=C(C)Nc2nnnn2C1c1ccc(OC)c(OC)c1OC (centres undefined) | -7.05% (inactive)
CN(/C(=N/S(=O)(=O)c1cccs1)c1ccccc1)c1ccc(O)cc1 | -2.26% (inactive)
CCC(CO)Oc1cc(NCc2ccccc2)c2ncn(C3CCCC3)c2c1 (centres undefined) | -1.07% (inactive)
CCC(=O)N1c2ccc(S(=O)(=O)NCc3ccco3)cc2CC1C (centres undefined) | 15.7% (inactive)
CCOc1cc(CN2CCCC(CO)(Cc3ccc(F)cc3F)C2)ccc1OC (centres undefined) | -2.58% (inactive)
O=C(CSc1nc(=O)n2ccccc2n1)Nc1ccc2c(c1)OCCO2 | -1.16% (inactive)
N#Cc1c(N2CCCCC2)nc(N)c2c(N)nc(SCC(=O)O)cc12 | 65.6% (active)
COc1ccc(C)cc1NC(=O)CCCN1C(=O)NC(C)(C)C1=O | -6.72% (inactive)
